PubChem BioAssay (NCI)
This is part of a sample that, as a whole, favours compounds with a hit. Of some 79,000 tested, about 15% had one in any assay. Activity calls are given as the source filed them. No stated cut-off is given here; in the data, active means growth inhibition above about 70%; inactive means the rest.

Experiments:
[1] = NCI Yeast Anticancer Drug Screen. Data for the mec2-1 strain (AID 157); settings: S. cerevisiae mec2-1 strain, active compounds read high
Summary of the method: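 Vehicle-treated cultures served as reference for growth inhibition of compound-exposed mec2-1 yeast.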

[2] = NCI Yeast Anticancer Drug Screen. Data for the rad14 strain (AID 159);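 further: 0% = growth of vehicle-treated control cultures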; settings: S. cerevisiae rad14 strain growth inhibition, active compounds read high
Summary of the method: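 Compound-treated yeast with a defined DNA-repair lesion; growth inhibition normalised to vehicle-treated cultures.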

[3] = NCI Yeast Anticancer Drug Screen. Data for the sgs1 mgt1 strain (AID 161);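 further: 0% = growth of cultures given vehicle only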; settings: S. cerevisiae sgs1 mgt1 strain, active compounds read high
Summary of the method: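 Genetically altered yeast, compound exposure, growth inhibition relative to vehicle.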

[4] = NCI Yeast Anticancer Drug Screen. Data for the CLN2oe strain (AID 163);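 further: 0% = growth of vehicle-only control cultures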; settings: S. cerevisiae CLN2oe strain, active compounds read high
Summary of the method: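 Inhibition relative to vehicle-treated yeast is reported. Cells: strain with genetic alteration in cell-cycle control, grown with compound.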

[5] = NCI Yeast Anticancer Drug Screen. Data for the cln2 rad14 strain (AID 165);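 further: 0% = growth equal to vehicle treated cultures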; settings: S. cerevisiae cln2 rad14 strain, active compounds read high
Summary of the method: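 Each compound was tested on cln2 rad14 yeast. Inhibition of growth was calculated against vehicle-exposed controls.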

[6] = NCI Yeast Anticancer Drug Screen. Data for the bub3 strain (AID 167); settings: S. cerevisiae bub3 mutant strain, active compounds read high
Summary of the method: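 Growth of a checkpoint-deficient yeast mutant is measured after compound exposure. Values represent inhibition relative to vehicle.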

[7] = NCI Yeast Anticancer Drug Screen. Data for the wt2 strain (AID 169);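 further: 0% = growth of vehicle-treated yeast cultures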; settings: S. cerevisiae wt2 strain growth inhibition, active compounds read high
Summary of the method: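 Inhibition of yeast growth was determined after compound treatment, normalised to controls receiving only vehicle.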

[8] = NCI Yeast Anticancer Drug Screen. Data for the mlh1 strain (AID 171);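 further: 0% = growth of vehicle-treated control cultures of the same strain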; settings: S. cerevisiae mlh1 strain growth inhibition, active compounds read high
Summary of the method: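 Vehicle-normalised growth inhibition of a repair- or checkpoint-altered yeast strain following compound treatment.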

[9] = NCI Yeast Anticancer Drug Screen. Data for the sgs1 strain (AID 173);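 further: 0% = growth of vehicle-only control cultures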; settings: S. cerevisiae sgs1 mutant, active compounds read high
Summary of the method: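 Screen format: yeast with repair or checkpoint alterations, compound exposure, growth read relative to vehicle.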

[10] = NCI Yeast Anticancer Drug Screen. Data for the mlh1 rad18 strain (AID 175); settings: S. cerevisiae mlh1 rad18 strain growth inhibition, active compounds read high
Summary of the method: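 Vehicle-treated cultures served as the reference for growth inhibition in a yeast strain carrying DNA damage repair alterations exposed to each compound.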

[11] = NCI Yeast Anticancer Drug Screen. Data for the rad18 strain (AID 177); settings: S. cerevisiae rad18 mutant growth inhibition, active compounds read high
Summary of the method: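 Test articles were incubated with altered yeast defective in DNA damage repair. Results are given as inhibition of growth versus vehicle.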

[12] = NCI Yeast Anticancer Drug Screen. Data for the wt1 strain (AID 149);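 further: 0% = growth of vehicle-treated wt1 cultures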; settings: S. cerevisiae wt1 strain (SPY 50644) growth inhibition, active compounds read high
Summary of the method: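 Readout: yeast growth inhibition, normalised to vehicle controls, in the wt1 strain exposed to test compounds.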

[13] = NCI Yeast Anticancer Drug Screen. Data for the rad50EPP+ strain (AID 151);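 further: 0% = growth of vehicle-treated control cultures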; settings: S. cerevisiae rad50 mutant strain, active compounds read high
Summary of the method: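 In this screen, rad50EPP+ yeast were exposed to compounds. Growth inhibition was scored against vehicle-treated controls.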

[14] = NCI Yeast Anticancer Drug Screen. Data for the mgt1 strain (AID 153); settings: S. cerevisiae mgt1 mutant growth inhibition, active compounds read high
Summary of the method: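 mgt1 strain exposed; growth vs vehicle control recorded as inhibition.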

[15] = NCI Yeast Anticancer Drug Screen. Data for the rad50 strain (AID 155);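 further: 0% = growth of vehicle-only cultures of the same strain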; settings: S. cerevisiae rad50 strain growth inhibition, active compounds read high
Summary of the method: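 Compounds were tested on a yeast strain with an engineered DNA damage repair alteration; the reported value is growth inhibition normalised to vehicle treatment.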

[16] = at 5.0 µM (retest, dose inferred, filed as 0.5)
[17] = at 50.0 µM (retest, dose inferred, filed as 5.0)

Measured: growth inhibition

CCC(C)C(=O)OCC(=O)c1ccc(-c2ccccc2)cc1 (centres undefined)
inactive: [1]; at 100.0 µM -6% | [2]; at 1.2 µM -1% | [2]; at 3.7 µM 1% | [2]; at 11.0 µM 5% | [2]; at 33.0 µM 5% | [2]; at 100.0 µM 4% | [3]; [16] 6% | [3]; [17] -1% | [3]; at 50.0 µM -3.05% | [4]; at 1.2 µM 3% | [4]; at 3.7 µM 3% | [4]; at 11.0 µM 1% | [4]; at 33.0 µM -6% | [4]; at 100.0 µM -7% | [5]; [16] -5% | [5]; [17] -8% | [5]; at 50.0 µM 2.3% | [6]; at 1.2 µM 25% | [6]; at 3.7 µM 35% | [6]; [16] 54% | [6]; at 11.0 µM 51% | [6]; at 33.0 µM 68% | [7]; at 1.2 µM -1% | [7]; at 3.7 µM -2% | [7]; at 11.0 µM -1% | [7]; at 33.0 µM -5% | [7]; at 100.0 µM -6% | [8]; at 1.2 µM 0% | [8]; at 3.7 µM 0% | [8]; at 11.0 µM -4% | [8]; at 33.0 µM -73% | [8]; at 100.0 µM -6% | [9]; at 1.2 µM -1% | [9]; at 3.7 µM -1% | [9]; at 11.0 µM -1% | [9]; at 33.0 µM -3% | [9]; at 100.0 µM -4% | [10]; [16] -4% | [10]; [17] 5% | [10]; at 50.0 µM -2.1% | [11]; at 1.2 µM -1% | [11]; at 3.7 µM 2% | [11]; at 11.0 µM 1% | [11]; at 33.0 µM -1% | [11]; at 100.0 µM -5%
active: [6]; [17] 74% | [6]; at 50.0 µM 87.2% | [6]; at 100.0 µM 75%

CN(C)CCC(=O)c1c[nH]c2ccccc12
active: [15]; [16] 82% | [15]; [17] 98% | [15]; at 50.0 µM 73.5% | [1]; [17] 98% | [5]; [16] 77% | [10]; [17] 97%
inactive: [12]; at 1.2 µM -18% | [12]; at 3.7 µM -7% | [12]; at 11.0 µM -7% | [12]; at 33.0 µM -19% | [12]; at 100.0 µM 18% | [13]; at 1.2 µM -17% | [13]; at 3.7 µM 24% | [13]; at 11.0 µM 16% | [13]; at 33.0 µM 39% | [13]; at 100.0 µM 54% | [14]; at 1.2 µM -38% | [14]; at 3.7 µM -10% | [14]; at 11.0 µM -39% | [14]; at 33.0 µM -16% | [14]; at 100.0 µM 18% | [15]; at 1.2 µM -21% | [15]; at 3.7 µM -17% | [15]; at 11.0 µM -26% | [15]; at 33.0 µM 5% | [15]; at 100.0 µM 49% | [1]; at 1.2 µM -41% | [1]; at 3.7 µM -35% | [1]; [16] 67% | [1]; at 11.0 µM -24% | [1]; at 33.0 µM -8% | [1]; at 50.0 µM 37.7% | [1]; at 100.0 µM 64% | [2]; at 1.2 µM -23% | [2]; at 3.7 µM -29% | [2]; at 11.0 µM -9% | [2]; at 33.0 µM -2% | [2]; at 100.0 µM 18% | [3]; [16] 15% | [3]; [17] 57% | [3]; at 50.0 µM 63% | [4]; at 1.2 µM -11% | [4]; at 3.7 µM -14% | [4]; at 11.0 µM -14% | [4]; at 33.0 µM -6% | [4]; at 100.0 µM 8% | [5]; [17] 36% | [5]; at 50.0 µM 31.1% | [6]; at 1.2 µM -23% | [6]; at 3.7 µM -29% | [6]; [16] 22% | [6]; at 11.0 µM -36% | [6]; at 33.0 µM -35% | [6]; [17] 51% | [6]; at 50.0 µM 64.9% | [6]; at 100.0 µM 37% | [7]; at 1.2 µM -19% | [7]; at 3.7 µM -46% | [7]; at 11.0 µM -19% | [7]; at 33.0 µM -14% | [7]; at 100.0 µM 25% | [8]; at 1.2 µM -61% | [8]; at 3.7 µM -74% | [8]; at 11.0 µM -56% | [8]; at 33.0 µM -20% | [8]; at 100.0 µM 37% | [9]; at 1.2 µM -42% | [9]; at 3.7 µM -33% | [9]; at 11.0 µM -34% | [9]; at 33.0 µM 14% | [9]; at 100.0 µM 54% | [10]; [16] 47% | [10]; at 50.0 µM 45.8% | [11]; at 1.2 µM -55% | [11]; at 3.7 µM -62% | [11]; at 11.0 µM -47% | [11]; at 33.0 µM 8% | [11]; at 100.0 µM 57%

CC(C)c1ccc(C2NC(=S)NC3=C2c2ccccc2C3=O)cc1 (centres undefined)
active: [15]; at 50.0 µM 86.8% | [3]; at 50.0 µM 78% | [6]; at 33.0 µM 81% | [6]; [17] 87% | [6]; at 50.0 µM 89.7% | [6]; at 100.0 µM 88% | [10]; at 50.0 µM 74.1%
inactive: [12]; at 1.2 µM 16% | [12]; at 3.7 µM 6% | [12]; at 11.0 µM 18% | [12]; at 33.0 µM 17% | [12]; at 100.0 µM 17% | [13]; at 1.2 µM 23% | [13]; at 3.7 µM 21% | [13]; at 11.0 µM 16% | [13]; at 33.0 µM 15% | [13]; at 100.0 µM 3% | [14]; at 1.2 µM 3% | [14]; at 3.7 µM -4% | [14]; at 11.0 µM 7% | [14]; at 33.0 µM 19% | [14]; at 100.0 µM 50% | [15]; at 1.2 µM 24% | [15]; at 3.7 µM 24% | [15]; [16] 22% | [15]; at 11.0 µM 27% | [15]; at 33.0 µM 32% | [15]; [17] 31% | [15]; at 100.0 µM 54% | [1]; at 1.2 µM 17% | [1]; at 3.7 µM 11% | [1]; [16] -8% | [1]; at 11.0 µM -7% | [1]; at 33.0 µM 9% | [1]; [17] -11% | [1]; at 50.0 µM 64.1% | [1]; at 100.0 µM 28% | [2]; at 1.2 µM -8% | [2]; at 3.7 µM -14% | [2]; at 11.0 µM -18% | [2]; at 33.0 µM -20% | [2]; at 100.0 µM 11% | [3]; [16] 43% | [3]; [17] 24% | [4]; at 1.2 µM -9% | [4]; at 3.7 µM -5% | [4]; at 11.0 µM -5% | [4]; at 33.0 µM -8% | [4]; at 100.0 µM 18% | [5]; [16] -9% | [5]; [17] 26% | [5]; at 50.0 µM 66.8% | [6]; at 1.2 µM -3% | [6]; at 3.7 µM 4% | [6]; [16] -25% | [6]; at 11.0 µM 27% | [7]; at 1.2 µM 0% | [7]; at 3.7 µM 1% | [7]; at 11.0 µM 14% | [7]; at 33.0 µM 22% | [7]; at 100.0 µM 41% | [8]; at 1.2 µM 10% | [8]; at 3.7 µM -1% | [8]; at 11.0 µM 3% | [8]; at 33.0 µM 26% | [8]; at 100.0 µM 52% | [9]; at 1.2 µM 23% | [9]; at 3.7 µM 12% | [9]; at 11.0 µM 16% | [9]; at 33.0 µM 26% | [9]; at 100.0 µM 43% | [10]; [16] -36% | [10]; [17] 32% | [11]; at 1.2 µM 2% | [11]; at 3.7 µM 8% | [11]; at 11.0 µM 10% | [11]; at 33.0 µM 13% | [11]; at 100.0 µM 38%
